# Results filed as inconclusive are left out. Where a call stands in place of a potency, no number is given. Active and inactive are the calls of the source. Unless noted, the call rests on the fitted dose curve; in most records, active means well fitted curve in the direction sought with a large enough effect; inconclusive means small, poorly fitted or top-dose-only effect, or another doubt; inactive means no such curve, though single readings can be large; an effect the other way counts as inactive or inconclusive.
# What was measured:
# [1] = target: DNA dC->dU-editing enzyme APOBEC-3G (Homo sapiens) (UniProt Q9HC16); test: qHTS for inhibitors of Vif-A3G interactions: Validation (AID 588379)
# Summary of the method: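 HeLa cells stably expressing Vif and A3G-eYFP, 700 cells/well, incubated overnight at 37 deg C, then exposed to compound overnight at 37 deg C. Inhibition of Vif-mediated degradation read as increased yellow fluorescence (Ex 488/Em 500-530) by laser-scanning cytometry.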
# [2] = target: Estrogen receptor (Homo sapiens) (UniProt P03372); test: qHTS assay for small molecule antagonists of estrogen receptor alpha signaling (AID 588513; active means well fitted curve in the direction sought with a large enough effect in the signal ratio, with a control signal flat, not every such curve was filed as active; the % refers to the signal ratio; further: potency means the concentration at half of the fitted maximal effect)
# Summary of the method: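 Antagonist-mode qHTS in ER-alpha-UAS-bla HEK 293 cells: compound titration, 0.5nM estradiol for 18 h, CCF4 fluorescence, Hill-derived IC50.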
# [3] = target: Bile acid receptor (Homo sapiens) (UniProt Q96RI1); test: qHTS assay for small molecule antagonists of farnesoid X receptor signaling (AID 588526; calls by dose curve; further: potency means the concentration at half of the fitted maximal effect)
# Summary of the method: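 Beta-lactamase reporter antagonist mode: HEK293T FXR-UAS-bla cells, titrated compound, CDCA stimulation, 16 h 37 C, CCF4 dye 2 h RT. Data normalized to CDCA 50 uM and DMSO; Hill-fit IC50.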
# [4] = target: ATP-dependent 6-phosphofructokinase (Trypanosoma brucei brucei) (UniProt O15648); test: qHTS Assay to Find Inhibitors of T. brucei phosphofructokinase: hit validation (AID 492961);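 further: luminescence reports ADP formed as PFK phosphorylates fructose-6-phosphate with ATP; series mostly up to about 51 µM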
# Summary of the method: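 Measures ADP output of PFK (1.25 nM) at 0.1 mM ATP, 0.5 mM F6P, pH 8.0 TEA buffer with 5 mM MgCl2. No-enzyme wells define full inhibition; uninhibited enzyme wells define zero.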
# [5] = target: D(1A) dopamine receptor (Homo sapiens) (UniProt P21728); test: HTS Assay for Allosteric Agonists of the Human D1 Dopamine Receptor: Primary Screen for Potentiators (AID 488982)
# Summary of the method: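 Calcium flux in an inducible, force-coupled HEK293 Trex D1 line (overnight at 30 C): agonist mode is the 180 s kinetic read after compound; potentiator mode is the following 180 s read after dopamine at EC20.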
# [6] = target: D(1A) dopamine receptor (Homo sapiens) (UniProt P21728); test: HTS Assay for Allosteric Agonists of the Human D1 Dopamine Receptor: Primary Screen for Antagonists (AID 488983);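 further: calcium flux response to an EC80 dopamine challenge measured with no-wash dye; nearly all actives have a fitted effect of over 65% in size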
# Summary of the method: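 Tetracycline-induced HEK293 T-REx cells expressing force-coupled D1 were plated overnight at 30 C, dye-loaded for calcium, and read kinetically. Compounds were pinned in, then an EC80 dopamine challenge followed after 180 s to reveal antagonism.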
# [7] = Validation screen for small molecules that induce genotoxicity in human embryonic kidney (HEK293T) cells expressing luciferase-tagged ELG1 (AID 493106)
# Summary of the method: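 HEK293T cells expressing luciferase-tagged ELG1 were exposed to compound or DMSO vehicle for 16 hr at 37 °C, 5% CO2. Genotoxic stress raises ELG1 levels, so increased luciferase signal after ONE-Glo addition and 30 min at room temperature marks hits.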
# [8] = target: ATPase family AAA domain-containing protein 5 (Homo sapiens) (UniProt Q96QE3); test: Validation screen for small molecules that inhibit ELG1-dependent DNA repair in human embryonic kidney (HEK293T) cells expressing luciferase-tagged ELG1 (AID 493107);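 further: cells co-treated with the DNA-damaging agent 5-fluorouridine alongside compound; series mostly up to about 46 µM; inhibitors lower the ELG1-luciferase luminescence signal; nearly all actives have a fitted effect of over 70% in size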
# Summary of the method: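 HEK293T cells expressing luciferase-tagged ELG1 were co-treated with 5-fluorouridine and compound or DMSO for 16 hr at 37 °C, 5% CO2. Luciferase activity was then read with ONE-Glo after 30 min at room temperature; suppressed signal indicates blocked ELG1 function.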
# [9] = Nrf2 qHTS screen for inhibitors: Validation (AID 493153; active means well fitted inhibition curve with a large enough effect in the main read-out, with a control signal flat, not every such curve was filed as active); settings: viability change: measured here: cytotoxicity max response
# Summary of the method: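 A549 cells carrying an ARE-driven firefly luciferase reporter, in 5% FBS OPTI-MEM, were treated with compounds in concentration-response for 18-24 h at 37°C. Viability was read by CellTiter-Fluor fluorescence, then Nrf2 activity by luciferase luminescence.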
# [10] = qHTS for Inhibitors of Cell Surface uPA Generation: Validation Assay (AID 493164);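 further: RAW 264.7 macrophage cells exposed to compound for 18 h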
# Summary of the method: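 RAW 264.7, 4000 cells/well, o/n plating; cpd 7-pt 1:5 dilution 2.45 nM–38.3 uM final; 18 h, 37 C/5% CO2; ATP-Lite, 5 s luminescence exposure.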
# [11] = target: Peptidyl-prolyl cis-trans isomerase NIMA-interacting 1 (Homo sapiens) (UniProt Q13526); test: qHTS Validation Assay to Find Inhibitors of Pin1 (AID 504536; active means well fitted inhibition curve with a large enough effect in the polarisation, with a control signal flat, not every such curve was filed as active; the % refers to the polarisation)
# Summary of the method: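 Fluorescence polarization competition: compounds (titration) displace HiFluor-488-labeled Pin1-1b peptide from Pin1 (0.3 uM final) in pH 7.5 HEPES buffer with DTT, 10 min at room temperature; %Activity normalized to no-enzyme wells, curves fitted.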
# [12] = target: Phosphoglycerate kinase, glycosomal (Trypanosoma brucei brucei) (UniProt P07378); test: qHTS Validation Assay to Find Inhibitors of Phosphoglycerate Kinase (AID 504547)
# Summary of the method: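 Inhibition of the enzyme is judged by a Kinase-Glo Plus luminescent signal following a one-hour incubation at room temperature. Because 1,3-BPG is unstable, it is made in situ by GAPDH at 100nM final; no-PGK wells define the baseline.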
# [13] = target: phosphoglycerate mutase (Leishmania major) (UniProt Q4Q090); test: qHTS Validation Assay to Find Inhibitors of Phosphoglycerate Mutase (AID 504548); further: series mostly up to about 58 µM
# Summary of the method: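 Lm PGAM 1.25nM final; 100 mM TEA pH 7.6, 5 mM MgCl2, 0.01% Tween-20; 45 min RT; Kinase-GloPlus, 10 min; end-point luminescence. Enzyme-free wells as negative controls.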
# [14] = qHTS for Inhibitors of ATXN expression: Validation of Cytotoxic Assay (AID 588349)
# Summary of the method: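 HEK293 cells were dosed with titrated compounds for 72 hr at 37 degrees C. Viability was read by CellTiter Glo luminescence, with intracellular ATP as the marker of cell survival.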
# [15] = qHTS for Inhibitors of ATXN expression: Validation (AID 588378); further: series mostly up to about 57 µM; nearly all actives have a fitted effect of over 75% in size
# Summary of the method: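 After a 2 h attachment and 24 h compound incubation, HEK293-ATXN2-FFLuc wells are read for fluorescence at 405 nm excitation/525 nm emission as a viability measure, then for Bright-Glo luminescence reflecting ATXN2 expression.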
# [16] = target: Estrogen receptor (Homo sapiens) (UniProt P03372); test: qHTS assay for small molecule agonists of estrogen receptor alpha signaling (AID 588514; calls by dose curve; further: nearly all actives have a fitted effect of over 70% in size)
# Summary of the method: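 ER-alpha-UAS-bla GripTite HEK 293 cells in medium with 2% charcoal/dextran-treated FBS were treated with compound titrations at 37 C for 18 hrs; beta-lactamase reporter read by CCF4 fluorescence after 2 hrs at RT.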
# [17] = target: Androgen receptor (Homo sapiens) (UniProt P10275); test: qHTS assay for small molecule antagonists of androgen receptor signaling (AID 588516; active means well fitted curve in the direction sought with a large enough effect in the signal ratio, with a control signal flat, not every such curve was filed as active; the % refers to the signal ratio; further: potency means the concentration at half of the fitted maximal effect); settings: AR-UAS-bla HEK293, beta-lactamase ratio, antagonist mode, 16 h
# Summary of the method: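 Compounds tested in titration against 10 nM R1881 in AR-responsive bla reporter HEK 293 cells; CCF4 fluorescence (460/530 nm) after 16 h exposure gave IC50 and efficacy.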
# [18] = target: Glucocorticoid receptor (Homo sapiens) (UniProt P04150); test: qHTS assay for small molecule agonists of glucocorticoid receptor signaling (AID 588532; active means well fitted curve in the direction sought with a large enough effect in the signal ratio, with a control signal flat; the % refers to the signal ratio); settings: HeLa MMTV-bla, beta-lactamase ratio, agonist, 18 h; stronger effect = higher value; percent of dexamethasone control, DMSO zero
# Summary of the method: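 Using MMTV-bla HeLa cells in medium with 1% stripped FBS and 25 mM HEPES, compounds were titrated and incubated overnight-length (18 h). Beta-lactamase cleavage of CCF4 was quantified by dual-emission fluorescence.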
# [19] = target: Galactokinase (Homo sapiens) (UniProt P51570); test: qHTS Validation Assay for Inhibitors of Human Galactokinase (GALK) (AID 493189)
# Summary of the method: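 Enzyme activity is inferred from ATP consumption: human GALK phosphorylates galactose (100 uM) using 35 uM ATP for 1 h at room temperature, and luciferase-based Kinase-Glo Plus reports unconsumed ATP.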
# [20] = Validation screen for small molecules that induce DNA re-replication in SW480 colon adenocarcinoma cells (AID 504364)
# Summary of the method: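 SW480 cells seeded at 250 per well were exposed to compound or DMSO for 48 hr at 37 C, 5% CO2, then stained with Hoechst for 40 min. DNA content per nucleus was imaged (405 nm ex, 500-530 nm em).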
# Sequence of ATPase family AAA domain-containing protein 5 (Homo sapiens) (Q96QE3 whole entry, looked up, the tested form may be a part): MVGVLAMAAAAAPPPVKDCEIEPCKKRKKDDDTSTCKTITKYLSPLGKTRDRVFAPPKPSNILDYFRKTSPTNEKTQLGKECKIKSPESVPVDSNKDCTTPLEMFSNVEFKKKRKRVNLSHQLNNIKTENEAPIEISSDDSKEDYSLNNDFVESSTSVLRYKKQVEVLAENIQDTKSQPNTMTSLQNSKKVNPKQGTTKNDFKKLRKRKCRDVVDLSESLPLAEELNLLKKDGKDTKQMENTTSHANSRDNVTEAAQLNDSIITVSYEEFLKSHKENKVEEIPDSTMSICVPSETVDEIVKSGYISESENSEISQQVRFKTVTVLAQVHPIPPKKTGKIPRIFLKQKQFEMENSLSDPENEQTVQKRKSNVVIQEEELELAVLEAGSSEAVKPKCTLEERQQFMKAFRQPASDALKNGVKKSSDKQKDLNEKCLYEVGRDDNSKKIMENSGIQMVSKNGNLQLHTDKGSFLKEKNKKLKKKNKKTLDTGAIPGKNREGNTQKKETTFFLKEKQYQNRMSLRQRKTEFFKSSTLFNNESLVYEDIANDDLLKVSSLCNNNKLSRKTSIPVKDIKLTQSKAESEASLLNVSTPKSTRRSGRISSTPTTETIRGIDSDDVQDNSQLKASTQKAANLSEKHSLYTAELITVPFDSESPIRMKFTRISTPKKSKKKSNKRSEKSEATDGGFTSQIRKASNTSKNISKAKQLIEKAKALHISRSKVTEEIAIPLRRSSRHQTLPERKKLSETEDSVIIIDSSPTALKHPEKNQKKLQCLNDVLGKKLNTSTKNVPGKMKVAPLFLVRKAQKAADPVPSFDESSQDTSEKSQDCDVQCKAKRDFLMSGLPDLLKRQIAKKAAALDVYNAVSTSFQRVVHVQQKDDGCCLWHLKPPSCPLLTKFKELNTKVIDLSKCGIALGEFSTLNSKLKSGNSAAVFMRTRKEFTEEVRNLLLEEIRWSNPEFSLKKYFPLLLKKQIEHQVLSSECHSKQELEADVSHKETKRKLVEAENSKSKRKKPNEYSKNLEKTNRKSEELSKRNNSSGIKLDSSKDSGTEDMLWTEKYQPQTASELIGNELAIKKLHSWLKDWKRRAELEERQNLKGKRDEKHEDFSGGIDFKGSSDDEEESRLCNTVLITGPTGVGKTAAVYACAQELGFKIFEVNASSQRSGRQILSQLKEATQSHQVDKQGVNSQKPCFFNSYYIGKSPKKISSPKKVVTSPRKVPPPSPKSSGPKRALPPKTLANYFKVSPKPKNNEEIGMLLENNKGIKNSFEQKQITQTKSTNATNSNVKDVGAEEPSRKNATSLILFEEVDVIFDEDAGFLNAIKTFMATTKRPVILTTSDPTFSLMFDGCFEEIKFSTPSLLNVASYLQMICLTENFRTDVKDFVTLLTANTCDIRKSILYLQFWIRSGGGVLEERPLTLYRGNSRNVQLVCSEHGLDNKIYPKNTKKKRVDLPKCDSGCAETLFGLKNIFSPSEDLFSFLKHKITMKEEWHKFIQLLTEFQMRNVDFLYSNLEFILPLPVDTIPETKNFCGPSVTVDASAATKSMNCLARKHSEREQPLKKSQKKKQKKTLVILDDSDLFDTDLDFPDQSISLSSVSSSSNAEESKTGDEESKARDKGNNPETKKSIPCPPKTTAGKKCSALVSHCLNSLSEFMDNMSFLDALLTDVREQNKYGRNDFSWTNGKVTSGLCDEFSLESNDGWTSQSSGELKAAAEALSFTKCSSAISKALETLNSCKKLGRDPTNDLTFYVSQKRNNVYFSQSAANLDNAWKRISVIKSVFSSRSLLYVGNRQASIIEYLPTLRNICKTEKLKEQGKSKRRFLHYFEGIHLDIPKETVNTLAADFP
# Sequence of ATP-dependent 6-phosphofructokinase (Trypanosoma brucei brucei) (O15648 whole entry, looked up): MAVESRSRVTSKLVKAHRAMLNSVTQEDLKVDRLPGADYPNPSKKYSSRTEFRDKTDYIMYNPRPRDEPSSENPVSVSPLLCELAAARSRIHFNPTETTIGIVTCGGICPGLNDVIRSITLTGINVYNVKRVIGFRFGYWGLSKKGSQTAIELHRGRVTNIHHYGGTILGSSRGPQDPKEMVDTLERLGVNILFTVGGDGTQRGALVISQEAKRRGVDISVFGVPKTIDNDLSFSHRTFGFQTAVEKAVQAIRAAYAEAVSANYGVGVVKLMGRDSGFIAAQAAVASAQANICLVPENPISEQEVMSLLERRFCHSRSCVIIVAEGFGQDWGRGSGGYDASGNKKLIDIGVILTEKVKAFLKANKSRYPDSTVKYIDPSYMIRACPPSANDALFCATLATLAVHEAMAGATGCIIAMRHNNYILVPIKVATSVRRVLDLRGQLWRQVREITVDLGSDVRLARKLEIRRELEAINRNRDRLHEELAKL
# Sequence of D(1A) dopamine receptor (Homo sapiens) (P21728 whole entry, looked up): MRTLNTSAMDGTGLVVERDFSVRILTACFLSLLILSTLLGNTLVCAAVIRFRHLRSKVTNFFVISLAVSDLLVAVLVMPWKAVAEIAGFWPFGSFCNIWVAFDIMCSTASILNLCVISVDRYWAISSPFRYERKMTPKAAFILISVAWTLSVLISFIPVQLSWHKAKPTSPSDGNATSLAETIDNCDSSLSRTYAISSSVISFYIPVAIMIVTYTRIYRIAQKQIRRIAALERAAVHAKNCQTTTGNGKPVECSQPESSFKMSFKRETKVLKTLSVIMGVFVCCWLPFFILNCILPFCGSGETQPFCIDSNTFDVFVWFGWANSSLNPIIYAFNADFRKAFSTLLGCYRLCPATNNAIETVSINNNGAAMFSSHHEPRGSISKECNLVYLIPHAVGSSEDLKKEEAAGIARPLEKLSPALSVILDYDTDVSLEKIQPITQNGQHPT
# Sequence of DNA dC->dU-editing enzyme APOBEC-3G (Homo sapiens) (Q9HC16 whole entry, looked up): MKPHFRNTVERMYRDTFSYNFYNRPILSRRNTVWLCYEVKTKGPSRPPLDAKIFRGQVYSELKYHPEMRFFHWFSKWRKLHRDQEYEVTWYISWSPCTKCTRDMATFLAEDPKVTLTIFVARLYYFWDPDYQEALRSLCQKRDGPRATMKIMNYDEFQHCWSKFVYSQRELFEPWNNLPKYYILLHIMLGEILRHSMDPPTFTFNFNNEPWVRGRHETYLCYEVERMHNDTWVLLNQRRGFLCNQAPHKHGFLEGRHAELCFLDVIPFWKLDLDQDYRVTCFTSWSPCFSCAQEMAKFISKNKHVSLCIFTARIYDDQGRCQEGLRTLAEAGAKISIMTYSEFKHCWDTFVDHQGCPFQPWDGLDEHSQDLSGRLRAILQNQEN
# Sequence of Phosphoglycerate kinase, glycosomal (Trypanosoma brucei brucei) (P07378 whole entry, looked up): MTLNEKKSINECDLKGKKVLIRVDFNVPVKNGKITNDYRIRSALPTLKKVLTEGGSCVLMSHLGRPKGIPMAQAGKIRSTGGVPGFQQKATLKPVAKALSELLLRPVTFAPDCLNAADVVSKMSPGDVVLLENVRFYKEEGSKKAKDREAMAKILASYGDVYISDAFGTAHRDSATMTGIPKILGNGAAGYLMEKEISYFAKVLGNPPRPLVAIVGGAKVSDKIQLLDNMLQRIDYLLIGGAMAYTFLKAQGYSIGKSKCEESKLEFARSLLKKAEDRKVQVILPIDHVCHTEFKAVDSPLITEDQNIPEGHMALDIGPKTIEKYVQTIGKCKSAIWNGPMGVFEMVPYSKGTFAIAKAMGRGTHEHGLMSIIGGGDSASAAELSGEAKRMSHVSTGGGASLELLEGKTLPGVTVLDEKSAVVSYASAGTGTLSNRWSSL
# Sequence of phosphoglycerate mutase (Leishmania major) (Q4Q090 1-553): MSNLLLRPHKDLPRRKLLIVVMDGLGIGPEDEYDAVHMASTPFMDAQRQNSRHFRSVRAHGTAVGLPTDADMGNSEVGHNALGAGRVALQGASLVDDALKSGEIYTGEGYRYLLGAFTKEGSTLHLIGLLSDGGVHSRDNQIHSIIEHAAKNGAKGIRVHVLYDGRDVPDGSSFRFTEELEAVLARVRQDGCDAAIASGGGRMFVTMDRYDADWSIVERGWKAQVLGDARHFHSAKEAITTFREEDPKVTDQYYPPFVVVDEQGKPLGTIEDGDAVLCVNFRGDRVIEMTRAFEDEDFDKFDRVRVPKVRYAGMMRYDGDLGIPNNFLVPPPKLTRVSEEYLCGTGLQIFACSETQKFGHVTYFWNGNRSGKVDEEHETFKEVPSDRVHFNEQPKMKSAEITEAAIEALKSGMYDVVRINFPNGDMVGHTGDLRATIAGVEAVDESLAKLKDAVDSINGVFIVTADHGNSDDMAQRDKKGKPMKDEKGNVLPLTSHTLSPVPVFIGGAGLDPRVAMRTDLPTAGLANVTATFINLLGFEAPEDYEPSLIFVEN
# Sequence of Peptidyl-prolyl cis-trans isomerase NIMA-interacting 1 (Homo sapiens) (Q13526 whole entry, looked up): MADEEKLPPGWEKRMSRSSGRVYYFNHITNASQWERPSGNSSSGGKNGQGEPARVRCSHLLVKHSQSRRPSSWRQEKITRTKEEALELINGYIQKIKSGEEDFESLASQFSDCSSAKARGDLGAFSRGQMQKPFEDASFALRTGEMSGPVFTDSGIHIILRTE
# Sequence of Estrogen receptor (Homo sapiens) (P03372 whole entry, looked up): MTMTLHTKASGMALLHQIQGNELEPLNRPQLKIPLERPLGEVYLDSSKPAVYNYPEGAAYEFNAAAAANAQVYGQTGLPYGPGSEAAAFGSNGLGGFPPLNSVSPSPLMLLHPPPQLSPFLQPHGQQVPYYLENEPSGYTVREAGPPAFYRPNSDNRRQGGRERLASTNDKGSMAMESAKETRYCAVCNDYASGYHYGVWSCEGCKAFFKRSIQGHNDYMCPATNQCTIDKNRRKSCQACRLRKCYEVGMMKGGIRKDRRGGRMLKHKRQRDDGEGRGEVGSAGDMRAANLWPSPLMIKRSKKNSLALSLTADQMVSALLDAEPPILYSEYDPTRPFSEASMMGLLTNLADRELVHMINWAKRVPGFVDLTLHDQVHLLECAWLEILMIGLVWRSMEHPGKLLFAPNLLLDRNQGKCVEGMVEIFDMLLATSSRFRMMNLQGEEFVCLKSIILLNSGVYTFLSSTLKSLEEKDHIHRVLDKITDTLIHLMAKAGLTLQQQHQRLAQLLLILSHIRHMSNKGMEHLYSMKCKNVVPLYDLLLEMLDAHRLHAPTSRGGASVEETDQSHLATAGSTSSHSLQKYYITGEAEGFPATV
smiles,measurement,setting,value
Cc1cc(O)c2c(c1)C(=O)c1cccc(O)c1C2=O,outcome,[1],inactive
same,Potency,[2],inactive
same,Potency,[3],inactive
O=c1c(O)c(-c2ccc(O)c(O)c2)oc2cc(O)ccc12,outcome,[1],inactive
Nc1nc2c(c(=O)[nH]1)N(C=O)[C@H](CNc1ccc(C(=O)N[C@@H](CCC(=O)O)C(=O)O)cc1)CN2,outcome,[4],inactive
CN(N=O)C(=O)N[C@H]1C(O)OC(CO)[C@@H](O)[C@H]1O (some centres not stated),outcome,[1],inactive
COc1cc2ncnc(Nc3cccc(Br)c3)c2cc1OC,outcome,[1],inactive
CN[C@H](CC(C)C)C(=O)N[C@H]1C(=O)N[C@@H](CC(N)=O)C(=O)N[C@@H]2C(=O)N[C@H]3C(=O)N[C@H](C(=O)N[C@H](C(=O)O)c4cc(O)cc(O)c4-c4cc3ccc4O)[C@H](O)c3ccc(c(Cl)c3)Oc3cc2cc(c3O[C@@H]2O[C@H](CO)[C@@H](O)[C@H](O)[C@@H]2O[C@H]2C[C@](C)(N)[C@H](O)[C@H](C)O2)Oc2ccc(cc2Cl)[C@H]1O,outcome,[5],inactive
same,outcome,[6],inactive
same,outcome,[7],inactive
same,outcome,[8],inactive
same,outcome,[9],inactive
same,viability change,[9],-4.03%
same,outcome,[10],inactive
same,outcome,[11],inactive
same,outcome,[12],inactive
same,outcome,[13],inactive
same,outcome,[14],inactive
same,outcome,[15],inactive
CC(C=CC1=C(C)CCCC1(C)C)=CC=CC(C)=CC(=O)Nc1ccc(O)cc1,Potency,[2],31.6 µM [inhibitor] (active)
same,outcome,[16],inactive
same,Potency,[17],35.5 µM (active)
same,Potency,[3],39.8 µM (active)
same,activation,[18],5.23% (inactive)
COc1cc2c(cc1O)CCC1C2CC[C@@]2(C)C1CC[C@@H]2O (some centres not stated),outcome,[1],inactive
COc1ccc([C@@H]2CNC(=O)C2)cc1OC1CCCC1,outcome,[4],inactive
same,outcome,[1],inactive
COc1ccc2cc([S+]([O-])Cc3ncc(C)c(OC)c3C)nc2c1,outcome,[5],inactive
same,outcome,[6],inactive
same,outcome,[7],inactive
same,outcome,[8],inactive
same,outcome,[9],inactive
same,viability change,[9],-3.22%
same,outcome,[10],inactive
same,outcome,[11],inactive
same,outcome,[12],inactive
same,outcome,[13],inactive
same,outcome,[14],inactive
same,outcome,[15],inactive
CC(Oc1ccc(O)cc1)(P(=O)(O)O)P(=O)(O)O,outcome,[1],inactive
O=c1[nH]c(=O)n([C@H]2C[C@@H](O)[C@@H](CO)O2)cc1C=CBr,outcome,[5],inactive
same,outcome,[6],inactive
same,outcome,[7],inactive
same,outcome,[8],inactive
same,outcome,[9],inactive
same,viability change,[9],1.21%
same,outcome,[10],inactive
same,outcome,[11],inactive
same,outcome,[12],inactive
same,outcome,[13],inactive
same,outcome,[14],inactive
same,outcome,[15],inactive
O=C1c2cccc(O)c2C(=O)c2c(O)cc(CO)cc21,Potency,[3],inactive
same,activation,[18],-14.5% (inactive)
CCCCCCCCCCCC(CC1OC(=O)C1CCCCCC)OC(=O)C(CC(C)C)NC=O (configuration not stated),outcome,[4],inactive
C[C@]12CC[C@@H]3c4ccc(O)cc4CC[C@H]3[C@H]1CC[C@H]2O,activation,[18],-15.8% (inactive)
OC[C@@H](O)[C@@H](O)[C@H](O)[C@@H](O)CO,Potency,[2],inactive
same,outcome,[16],inactive
CC(C)[C@H](CO)Nc1nc(Nc2cccc(Cl)c2)c2ncn(C(C)C)c2n1,outcome,[1],inactive
N=c1ccn2c(n1)O[C@H]1[C@@H](O)[C@@H](CO)O[C@H]12,outcome,[19],inactive
same,outcome,[20],inactive
CCOC(=O)C1=C(C)NC(=S)NC1c1cccc(O)c1 (configuration not stated),outcome,[1],inactive
CCC(C(=O)O)C1CCC(C)C(C(C)C(O)C(C)C(=O)C(CC)C2OC3(C=CC(O)[C@@]4(CC[C@](C)(C5CC[C@@](O)(CC)C(C)O5)O4)O3)C(C)CC2C)O1 (some centres not stated),outcome,[4],inactive
O=C(O)C=Cc1ccc(Cn2ccnc2)cc1,outcome,[1],inactive
c1coc(CNc2ncnc3nc[nH]c23)c1,outcome,[1],inactive
OCC(O)C(O)C(O)CO (configuration not stated),outcome,[4],inactive
COc1ccc2c(c1OC)C(=O)OC2[C@H]1c2c(cc3c(c2OC)OCO3)CCN1C (some centres not stated),outcome,[4],inactive
